Screening data (PubChem)
DT40 TDP1 no CPT – qHTS for Inhibitors of human tyrosyl-DNA phosphodiesterase 1 (TDP1): qHTS in cells in absence of CPT; hit rate 15% among 420,000; DT40 Tdp1-/- hTDP1 cells, no CPT, ATP luminescence, 48 h; AID 686978, 2013; Potency, µM (titrated, usually from 46.2 µM), inactives show top-dose activity change, negative = growth inhibition, most hits filed as inhibitors; note: % is set by controls: 0 for no effect and ±100 for the full control effect; nearly all actives have a fitted effect of over 55% in size
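Chicken DT40 Tdp1-/- cells complemented with human TDP1, screened without camptothecin (DMSO vehicle only), 400 cells/well. Compounds pin-transferred, cells incubated at 37 °C for at least 48 hr. Growth read as ATP-dependent luminescence (CellTiter-Glo, 30 min at RT).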
ATXN2 expr inh – ATXN2 expression inhibition. HEK-293 ATXN2-luciferase reporter, luminescence, 24 h. Potency, µM (highest dose often 57 µM), for the others: top-dose activity change, negative = inhibition, usual class: inhibitors. hit rate 0.72% among 360,000. AID 1745845; note: % is set by controls: 0 for no effect and ±100 for the full control effect; nearly all actives have a fitted effect of over 55% in size
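qHTS (up to 57 uM final) was run with 24 h compound exposure of reporter cells at 37 °C. Each well was multiplexed: SteadyGlo luminescence measured ATXN2-luciferase expression after a fluorogenic Gly-Phe-AFC viability readout (25 uM final).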
ATXN viability – viability counter-screen for ATXN expression inhibitors. S2 cells (HEK-293 line with an ATXN2-luciferase reporter) viability, CellTiter-Fluor protease fluorescence, 24 h. Potency, µM (doses to about 56.7 µM), most hits filed as cytotoxic. hit rate 0.49% among 400,000; note: nearly all actives have a fitted effect of over 40% in size
HepG2 viability – HepG2 cytotoxicity, counter-screen for TGF-b inhibitors; hit rate 0.76% among 410,000; Potency, µM (doses to about 46.1 µM), inactives show at the top dose activity change, negative = cytotoxicity, hits mostly cytotoxic; HepG2 CAGA-GFP viability, ATP luminescence, 18 h
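CellTiter-Glo luminescence gave cytotoxicity after 18 hours at 37 degrees C. The cells were HepG2 CAGA-GFP in 1% FBS DMEM, stimulated with 500 pg/mL TGF-beta after compound addition. %Activity was normalised to no-cell wells (complete cell-killing) and DMSO (no toxicity), and curves were fitted and classified.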
TGFb inhibitor – TGF-b pathway inhibition. Potency, µM (top dose mostly 46.1 µM), inactives show at the highest dose activity, negative = inhibition, usual class: inhibitors. AID 588855. hit rate 1.2% among 410,000. HepG2 CAGA-GFP TGF-b/SMAD3 reporter, GFP fluorescence, 18 h; TGF-beta stimulated, 500 pg/mL final; note: % is set by controls: 0 for no effect and ±100 for the full control effect; nearly all actives have a fitted effect of over 65% in size
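Per well, imaged GFP fluorescence of HEPG2 CAGA-GFP cells gives the signal; cells get compound, then TGF-beta (500 pg/mL final), 18 h at 37 degrees C; %Activity versus -TGF-beta and +DMSO controls.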
TDP1 cell CPT – growth inhibition of DT40 Tdp1-/-;hTDP1 cells with camptothecin (screen for TDP1 inhibitors); chicken DT40 Tdp1-/-;hTDP1 cells + 20 nM CPT, ATP luminescence, 48 h; AID 686979; Potency, µM (top dose mostly 46.2 µM), without a hit: at the highest dose activity change, negative = growth inhibition, usual class: inhibitors; hit rate 12% among 420,000; note: % is set by controls: 0 for no effect and ±100 for the full control effect; nearly all actives have a fitted effect of over 55% in size
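Cell growth measured by CellTiter-Glo luminescence after a minimum 48 h, 37 C compound exposure with 20 nM CPT in Tdp1-knockout DT40 cells stably expressing hTDP1, seeded 400/well; qHTS titration format.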
Starred values were filed as active, the others as inactive; i = inactive; ? = inconclusive; · = no result given; ! = a repeat was not active. Hits are enriched below; roughly 17% of the tested compounds scored in any of these assays. Calls come from the whole dose curve; as a rule, active = well fitted curve in the direction sought with a large enough effect; inconclusive = small, poorly fitted or top-dose-only effect, or another doubt; inactive = no such curve, though single readings can be large; an effect the other way counts as inactive or inconclusive. Potency is the fitted concentration of half-maximal effect.

SMILES | DT40 TDP1 no CPT | ATXN2 expr inh | ATXN viability | HepG2 viability | TGFb inhibitor | TDP1 cell CPT
O=[N+]([O-])c1ccc(COc2cccc(CN3CCCC3)c2)cc1 | ? | 0.6% | i | -34.9% | -18.0% | ?
CC1(c2ccccc2Cl)NC(=O)N(CC(=O)N2CCc3ccccc32)C1=O (stereo unspecified) | ? | 0.4% | i | -21.5% | -8.0% | ?
CCc1cc(C(=O)N=Nc2c(O)[nH]c3ccc([N+](=O)[O-])cc23)c2ccccc2n1 | ? | -12.4% | i | -31.5% | ? | ?
CC(C)NC[C@@H](O)COc1cccc2ccccc12 | 20.6µM*! | ? | i | -1.4% | 21.1% | 29.9µM*!
CC1(C)Cc2c(c(-c3ccco3)nc3sc4c(NCCO)ncnc4c23)CO1 | 9.2µM* | · | ? | 0.0% | 1.6% | 23.1µM*
COc1ccc(C)cc1NC(=O)c1c2c(nc3ccccc13)C(=O)N(C1CCCCC1)C2 | 3.66µM* | · | · | -0.1% | 18.7% | 16.4µM*
COc1ccc(OC)c(-c2csc(N(CC3CCCO3)C(=O)C3CCCCC3)n2)c1 (stereo unspecified) | 18.4µM* | · | i | -6.2% | -7.9% | 20.6µM*
COCc1ccc(C(=O)N2CCCC(Nc3ccc(C(C)C)cc3)C2)o1 (stereo unspecified) | 18.4µM* | 3.4% | i | 5.6% | 11.5% | ?
Cc1ccc(NS(=O)(=O)c2ccc3[nH]c4c(c3c2)CCCC4)cc1N(C)C | ? | ? | ? | -99.8% | ? | ?
CCC(CC)C(=O)N1N=C(c2ccc(NS(C)(=O)=O)cc2)CC1c1ccc(C)cc1 (stereo unspecified) | ? | · | ? | -9.7% | ? | ?
Cc1sc2nc(CSc3ccccc3)nc(N3CCN(C)CC3)c2c1C | 16.4µM* | -16.8% | i | -7.8% | -7.7% | ?
O=C1NC2(CCCCO2)CO1 (stereo unspecified) | 2.9% | -1.8% | i | 1.0% | -3.2% | -22.1%
CN1CCN(S(=O)(=O)c2ccc(N(C)Cc3ccc(C(F)(F)F)cc3)c([N+](=O)[O-])c2)CC1 | 13µM* | ? | i | -22.2% | 0.0% | 10.3µM*
Cc1cc(Nc2ccccc2)n(-c2ccc(Br)cc2)n1 | ? | -12.1% | i | 4.7% | 1.3% | 18.4µM*
N#C/C(=C(/O)C(Cl)(Cl)Cl)c1nc2ccccc2[nH]1 | 9.2µM* | · | · | -37.4% | -29.3% | 8.2µM*
Cc1ccc(C)c(CC(=O)N2CCCC(c3cc(C(=O)Nc4ccccc4Cl)no3)C2)c1 (stereo unspecified) | ? | -30.2% | i | -17.1% | ? | ?
COc1cccc(CN2CCCC(C(=O)c3ccc4c(c3)OCO4)C2)c1OC (stereo unspecified) | ? | -19.3% | i | -22.6% | -5.5% | ?
CC(=O)Oc1ccc2ccc3ccc(C(C)=O)cc3c2c1 | 18.4µM* | -1.9% | i | -12.5% | -12.2% | ?
CCCOc1ccc(C(=O)Nc2ccc(Cl)c(-c3nc4ncccc4o3)c2)cc1 | 10.3µM* | -3.4% | i | -8.2% | 4.6% | 23.1µM*
COCCCNc1nc2c(c(=O)[nH]c(=O)n2C)n1CC(O)COc1ccc(Cl)cc1 (stereo unspecified) | 5.0% | 7.1% | i | 4.0% | 4.3% | -9.0%
CCc1nc2ccc(C(=O)N(C)Cc3ccccc3)cn2c1N(CC)CCN(C)C | 5.3% | -4.6% | i | 1.8% | 2.2% | -3.7%
O=C(Cc1cccs1)NNC(=S)NC(=O)c1ccc(F)c(F)c1 | ? | -18.1% | ? | -22.6% | ? | 20.6µM*
COC(=O)c1cc(S(=O)(=O)NCC2CCN(Cc3cccc(F)c3)CC2)c[nH]1 | -4.5% | 1.1% | i | -6.9% | ? | ?
